A selection: hits, their analogues and other compounds. The true share with any hit is near 2.2%.
Mito fusion act: blocks mitochondrial division or promotes mitochondrial fusion. S. cerevisiae fusion-defective mutant growth rescue, CellTiterGlo 48 h. Potency, µM (top dose mostly 46.1 µM), for the others: top-dose growth rescue (activation), most hits filed as activators. 320,000 compounds, 0.23% hits; also: % of control where 0% means no effect; nearly all actives have a fitted effect of over 45% in size
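Luminescent cell viability in 1536-well qHTS format served as the measure of rescued growth in ts fusion-mutant S. cerevisiae cultured on non-fermentable YPEG for 48 hours at 37C.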
FUS yeast rescue: suppressors of FUS proteinopathy in yeast. 390,000 compounds, 0.24% hits. Potency, µM (top dose mostly 76.6 µM), hits mostly activators. S. cerevisiae FUS-expressing, growth rescue, OD600, 24 h;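 also: plate controls were DMSO vehicle for no effect and reference control for full effect; nearly all actives have a fitted effect of over 55% in size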
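FUS-expressing yeast, raffinose-pregrown, induced in 2% galactose minimal medium at OD 0.005; compounds in a dilution series, 24hr at 30C. Growth restoration read as absorbance at 600 nm. CP55940 positive control, DMSO negative.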
ERG-DNA inh: ERG Ets/DNA interaction inhibition; P11308; fluorescence polarization, His-ERG Ets domain / labelled DNA; Potency, µM (titrated, usually from 76.9 µM), for inactives: at the highest dose FP activity, negative = inhibition, actives largely listed as inhibitors; 370,000 compounds, 0.028% hits; AID 624246; active = well fitted inhibition curve with a large enough effect in the polarisation, with a control signal flat; inconclusive = small, poorly fitted or top-dose-only effect, or effect the other way, or a change in a side signal; inactive = no such curve, though single readings can be large or run the other way; the % refers to the polarisation;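 also: polarization taken with two DNA probes labelled with fluorescein and Texas red; % of control where 0% means no effect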
Target sequence (P11308 whole entry, looked up, the tested form may be a part): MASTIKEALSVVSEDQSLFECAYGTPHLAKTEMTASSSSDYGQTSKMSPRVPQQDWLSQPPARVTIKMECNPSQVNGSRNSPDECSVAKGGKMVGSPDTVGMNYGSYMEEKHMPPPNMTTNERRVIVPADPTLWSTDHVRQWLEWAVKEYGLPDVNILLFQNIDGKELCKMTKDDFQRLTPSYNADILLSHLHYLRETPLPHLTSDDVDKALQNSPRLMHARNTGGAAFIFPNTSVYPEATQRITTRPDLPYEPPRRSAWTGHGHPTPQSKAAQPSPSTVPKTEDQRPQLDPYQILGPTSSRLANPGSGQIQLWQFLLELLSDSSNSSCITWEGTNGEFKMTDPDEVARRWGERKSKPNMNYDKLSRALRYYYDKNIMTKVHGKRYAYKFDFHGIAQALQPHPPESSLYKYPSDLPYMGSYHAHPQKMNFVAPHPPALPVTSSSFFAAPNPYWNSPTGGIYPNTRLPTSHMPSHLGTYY
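His-tagged ERG Ets domain (1 uM in the protein solution; 300mM KCl, 50mM Tris-HCl, 1mM EDTA, 1mM DTT, pH 7.5) received compound, then a probe mix of 5 nM fluorescein-DNA and 100nM Texas-615-DNA. Fluorescence polarization was read for both dyes.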
TDP-43 yeast inh: TDP-43 toxicity inhibition in yeast | TDP-43 expressing yeast growth rescue, BacTiter-Glo, 24 h | 410,000 compounds, 1.8% hits | Potency, µM (highest dose often 46.1 µM), inactives show at the highest dose growth rescue (activation), most hits filed as activators; also: % of control where 0% means no effect; nearly all actives have a fitted effect of over 50% in size
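In this qHTS, compounds that restore growth of yeast expressing TDP-43 appear as activators. Cells (OD600=0.02, galactose medium, raffinose-pregrown) are incubated with compound 24 hr at 30 deg C and growth is quantified by BacTiter-Glo.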
aSyn yeast inh: inhibitors of alpha-synuclein toxicity in yeast | Potency, µM (top dose mostly 46.1 µM), without a hit: at the top dose growth rescue (activation), hits mostly activators | Yeast expressing alpha-synuclein, growth rescue, BacTiter-Glo, 24 h | 370,000 compounds, 0.14% hits; also: % of control where 0% means no effect; nearly all actives have a fitted effect of over 65% in size
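Galactose-induced alpha-syn yeast (OD600=0.02, raffinose-pregrown) + pinned cpd, 24 hr, 30 deg C; growth by BacTiter-Glo luminescence. Growth restoration scores as activation.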
Abeta rescue: restores growth of yeast expressing A-beta42 peptide; Potency, µM (top dose mostly 46.1 µM), actives largely listed as activators; yeast expressing A-beta42, growth rescue, OD600, 48 h; response scale: 0% DMSO, 100% iron-clioquinol control; 410,000 compounds, 0.063% hits; also: nearly all actives have a fitted effect of over 55% in size
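Yeast A-beta toxicity model in growth medium with pinned compounds, 48 h at 30 C; growth read as absorbance at 600 nm. Normalized to FeCl3/clioquinol equimolar mix (positive) and DMSO (negative).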
* hit, by the source's call; i = inactive; ? = inconclusive; . = no result given; [ ] = dose if it differs, or a comment. Unless noted, calls follow the shape of the dose curve; as a rule, active = well fitted curve in the direction sought with a large enough effect; inconclusive = small, poorly fitted or top-dose-only effect, or another doubt; inactive = no such curve, though single readings can be large; an effect the other way counts as inactive or inconclusive. Potency is read from the fitted curve at half-maximal effect.

SMILES	Mito fusion act	FUS yeast rescue	ERG-DNA inh	TDP-43 yeast inh	aSyn yeast inh	Abeta rescue
Cc1ccc(OCCCCn2c(-c3ccc(Cl)cc3)nc3ccccc3c2=O)cc1	.	i	-20%	8%	.	i
CC1CCCN(C2=NC(=O)/C(=C/c3cn(-c4ccccc4)nc3-c3cccc(S(=O)(=O)N(C)C)c3)S2)C1 (configuration not stated)	1%	i	2%	-2%	-4%	i
CCOc1ccc(C(=O)Nc2nnc(SCc3cc(=O)n4ccccc4n3)s2)cc1	.	i	-7%	17%	.	i
Cc1cc(C)c(C)c(S(=O)(=O)N2CCN(c3ccccn3)CC2)c1C	?	i	12%	23%	17%	i
COc1cccc2c1C(=O)c1c(O)c3c(c(O)c1C2=O)CC(O)(C(C)=O)CC3OC1CC(O)C(O)C(C)O1 (configuration not stated)	.	.	2.5µM*	24%	2%	i
COc1ccc(NC(=O)c2cc(-c3cc(F)ccc3OC)n[nH]2)cn1	.	i	.	20µM*	-23%	i
O=C(CCCOc1cccc(Br)c1)NCCOc1ccccc1	0%	i	3%	13µM*	10%	i
CCCOc1ccc(C(=O)NNC(=S)NC(=O)c2ccco2)cc1	-26%	i	5%	6.3µM*	-28%	i
Cc1cccc(N=Nc2c(C)nn(-c3ccccc3)c2N)c1C	-8%	.	-5%	20µM*	-20%	i
CC(C)(C)C(=O)NC1CCCCN(Cc2cccc(Cl)c2)C1=O (configuration not stated)	.	i	.	.	.	.
COCCNC(=S)NN=C1CCCCC1	20%	i	-6%	-18%	0%	i
O=C(C1CCC(Cn2c(=O)c3sccc3n(Cc3ccccc3)c2=O)CC1)N1CCCCC1 (configuration not stated)	.	i	-4%	-16%	.	i
COc1ccc(/C=N/NC(=S)SC)cc1OC	-5%	i	9%	35µM*	-18%	?
COc1ccccc1N1CCN(c2ncnc3onc(C)c23)CC1	.	i	4%	17%	.	i
O=C(NC1CCSc2ccccc21)c1cccc(Cl)c1 (configuration not stated)	2%	i	1%	5.6µM*	4%	i
COC(=O)[C@]12C=CCN1[C@@H](c1ccc(C(F)(F)F)cc1)c1c(c3ccccc3n1S(=O)(=O)c1ccc(C)cc1)C2	.	i	.	.	.	.
NC(=S)N/N=C/c1ccc(-c2ccc(Cl)c(Cl)c2)o1	13%	i	4%	20µM*	21%	i
Cc1ccc(F)cc1-c1nc(NCC2CC2)nc2ccsc12	.	i	.	20µM*	-2%	i
COc1ccc(C(=O)NC(=S)NNC(=O)c2c(-c3ccccc3)noc2C)cc1OC	-10%	i	4%	-14%[1.82 µM]	?	11µM*
CCc1nn2c(=O)cc(COC(=O)c3ccccc3NC(=O)COc3ccc(C)c(C)c3)nc2s1	.	i	2%	18%	.	i
Cc1ccccc1NC(=O)c1nc(S(=O)(=O)Cc2ccccc2F)ncc1Cl	.	.	.	.	-24%	.
CCOc1ccccc1NC(=O)CSc1nnc(SCc2ccccc2)s1	.	i	.	.	.	.
O=[N+]([O-])c1nn(-c2ccc(Cl)cc2)n(O)c1=NCc1ccncc1	1%	i	7%	11µM*	1%	i
CC1CCC(C(O)(C(=O)O)C2CCCCC2)CC1C (configuration not stated)	.	.	-3%	18µM*	14%	i
Cc1ccc(-c2nc3sc(CCNC(=O)c4ccco4)c(C)n3n2)cc1	.	i	1%	20µM*	.	i

Screening results from PubChem BioAssay.
